Test results from PubChem BioAssay AID651953 (The Scripps Research Institute Molecular Screening Center, 2012).
Among all 2,400 compounds or so, about 430 (18%) were called active. The list is a sample of the results. A number with no mark means an inactive call. Rule as the data show it: active = activation above about 12%; inactive = the rest.

Assay: nonspecific calcium signal increase, Ga16 cells – cell-based, fluorescence, counter-screen for TAAR1 antagonist project (AID 651953);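 also: 0% = vehicle wells and 100% = saturating stimulus response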
Conditions: Ga16-expressing cells, agonist counterscreen, at 3 µM, hits give high values

First: Cc1ccc2cccc(OCCCOc3ccccc3CO)c2n1
Second: CC(=O)c1ccccc1OCc1ccc(C(=O)c2ccccc2)cc1
The activation of the first is higher: 7.98% for the first, 6.62% for the second.

First: COc1ccc(/C=C/C(=O)Nc2ccc(C34CC5CC(CC(O)(C5)C3)C4)cc2)cc1OC
Second: COc1ccc(C(=O)Nc2ccccc2C(=O)N/N=C/c2ccc(O)c(OC)c2)cc1
The activation of the first is higher: 11.4% for the first, 7.09% for the second.

Compared with `Cc1cccc(NC(=O)c2nc[nH]c2C(=O)NCC(=O)OCc2ccccc2)c1`, `O=C(CCc1ccccc1)Nc1cccc(-c2nnc(-c3ccco3)o2)c1` is higher in activation: 4.58% for the first, 11% for the second.

First: CSCCC(NC(=O)COc1ccccc1)C(=O)OCC(=O)c1cc2ccccc2o1 (stereo not given)
Second: COc1ccc(-c2cc(C(=O)N(C)CC(=O)Nc3ccccc3Cl)c3ccccc3n2)cc1OC
The activation of the first is higher: 7.36% for the first, 7.25% for the second.

Compared with `Cc1nc(N2CCN(c3ccccn3)CC2)c2c(C)c(C(=O)Nc3ccc(F)cc3)sc2n1`, `CC(C)Oc1cc(F)ccc1-c1cc(C(=O)Nc2ccc(F)cc2)[nH]n1` is lower in activation: 8.75% for the first, 5.64% for the second.

Compared with `O=C(NCCN1C(=O)S/C(=C\c2cccnc2)C1=O)c1ccc(S(=O)(=O)N2CCCC2)cc1`, `C/C(=N\Nc1ncc(Cl)cc1Cl)c1ccc(S(=O)(=O)NCc2ccco2)cc1` is lower in activation: 2.99% for the first, 0.19% for the second.

First: O=S1(=O)c2c(cccc2N2CCCCC2)O[C@H](COCc2ccccc2)CN1C1CC1
Second: CCN1CCc2c(C#N)c(NCc3ccccc3)nc(NCCO)c2C1
The activation of the first is lower: 2.53% for the first, 4.39% for the second.

First: COc1ccc(Cl)cc1NC(=O)CCS(=O)(=O)c1cc2c(cc1C)NC(=O)CO2
Second: COc1ccc2[nH]c(=O)c(CN(Cc3cccnc3)S(=O)(=O)c3ccccc3F)cc2c1
The activation of the first is lower: 8.26% for the first, 9.12% for the second.

Going from `CCOc1ccc(N2CC(C(=O)N/N=C/c3sccc3C)CC2=O)cc1` (stereo not given) to `Cc1ccc(NC(=O)c2ccc(CSc3ncnc4nc[nH]c34)cc2)c(C)c1`, the activation rises from 1% to 7.81%.

Going from `CSC(=S)N/N=C/c1c[nH]c2ccccc12` to `O=C(NCC1CCCO1)c1cc2c([nH]c3ccccc32)c(-c2ccc(F)cc2)n1` (stereo not given), the activation rises from 6.16% to 6.43%.

First: O=C(O)c1ccc(NC(=O)c2cn(-c3ccccc3)nc2-c2ccc(Cl)cc2)cc1
Second: COc1ccc(-c2cc(C(=O)N(C)Cc3ccccc3)c3ccccc3n2)cc1
The activation of the first is lower: 3.12% for the first, 4.97% for the second.

Going from `COc1ccc(-c2cc(C(=O)N(C)Cc3ccc(OC)c(OC)c3OC)c3ccccc3n2)cc1OC` to `C=CCc1cc(S(=O)(=O)c2ccc(O)c(CC=C)c2)ccc1O`, the activation falls from 7.43% to 3.77%.

`Cc1ccc(C)c(N2CCN(C(=O)CCCCCn3c(=S)[nH]c4ccc(N5CCOCC5)cc4c3=O)CC2)c1` gave an activation of 8.79%.

In the case of `COc1ccc(CN(C)C(=O)c2cc(-c3ccc(C)cc3C)nc3ccccc23)c(OC)c1OC`, the activation is reported as 11.6% (active).
For `Cc1cc(C(C)(C)C)oc1C(=O)N(CC(=O)NC1CCCC1)Cc1ccc(Cl)cc1`, the activation was 13.9% (active).
In the case of `Cc1ccccc1OCC(=O)Nc1ccc(N2CCN(C(=O)C(C)C)CC2)c(Cl)c1`, the activation is reported as 11.8% (active).
In the case of `CCNS(=O)(=O)c1ccc(CCC(=O)N2CCN(c3cc(Cl)ccc3C)CC2)cc1`, the activation is reported as 11.5% (active).
In the case of `OC(c1ccccc1)(c1ccccc1)C1CCN(CCCOc2ccc(-c3ccsc3)cc2)CC1`, the activation is reported as 17.6% (active).
